Pol eta inh: blocks human DNA polymerase eta activity | recombinant Pol eta, fluorescent DNA replication assay | Potency, µM (series often up to 114 µM), actives largely listed as inhibitors | 390,000 compounds, 1.2% hits
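Pol eta (10 nM) was preincubated with compounds for 15 min at room temperature, after which fluorescent replication substrate (50 nM final) was added to start the reaction. Fluorescence was read kinetically at 0 and 10 min.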
WRN helicase inh: inhibitors of human WRN helicase; Q14191; WRN helicase unwinding, fluorescent forked duplex, kinetic; Potency, µM (doses to about 114 µM), hits mostly inhibitors; 360,000 compounds, 0.46% hits; AID 651768; also: nearly all actives have a fitted effect of over 55% in size
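Kinetic fluorescence helicase assay: unwinding of a quenched forked DNA duplex (100 nM final) with 2 mM ATP final raises red fluorescence (525/598 nm). Compounds sat 15 min at room temperature with 20 nM WRN beforehand.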
FEN1 inhibitor: human FEN1 inhibition; 390,000 compounds, 0.35% hits; Potency, µM (doses to about 114 µM), usual class: inhibitors; P39748; Recombinant FEN1 flap cleavage, fluorescence, 15 min; also: nearly all actives have a fitted effect of over 65% in size
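Compounds are tested as a concentration series against 10 nM FEN1; after a 15 min room-temperature preincubation, 50 nM substrate starts cleavage, with plate reads at 0 and 15 min. Normalized responses are fitted by a Hill equation.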
POLB inh: inhibitors of human DNA polymerase beta. Potency, µM (top dose mostly 114 µM), usual class: inhibitors. P06746. 340,000 compounds, 1.3% hits. Pol beta primer extension/strand displacement, fluorescence kinetic
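Reaction started by 50 nM substrate onto compound-treated Pol beta (10 nM, 15 min preincubation, room temperature); plates read at 0 min and 10 min. Normalized concentration-effect data fitted by four-parameter Hill equation.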
POLK inh: blocks human DNA polymerase kappa activity. Q9UBT6. purified Pol kappa, fluorescent DNA synthesis assay, 10 min. AID 588579. Potency, µM (doses to about 107 µM), usual class: inhibitors. 400,000 compounds, 0.53% hits
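50 nM final substrate added after 15 min RT preincubation of 10 nM Pol kappa with compound; fluorescence read at 0 and 10 min.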
POLI inh: inhibitors of human DNA polymerase iota | Potency, µM (top dose mostly 115 µM), actives largely listed as inhibitors | 390,000 compounds, 1% hits | Pol iota fluorescent replication assay, 10 min | AID 588590
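Pol iota at 10 nM preincubated 15 min with compounds at room temperature; reaction started with fluorescent substrate, 50 nM final. Fluorescence read kinetically at 0 and 10 min; buffer-only wells as negative control.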
Of the large screens only hits and unclear results are named; the others gave an inactive call. This is a sample that favours compounds with a hit; in the whole collection about 2.4% have one here. Calls follow the shape of the dose curve; as a rule, active = well fitted curve in the direction sought with a large enough effect; inconclusive = small, poorly fitted or top-dose-only effect, or another doubt; inactive = no such curve, though single readings can be large; an effect the other way counts as inactive or inconclusive.

COc1ccc(N=C2NC(=O)/C(=C\c3ccco3)S2)cc1	Pol eta inh inconclusive, WRN helicase inh inconclusive, POLB inh 20µM, POLK inh inconclusive, POLI inh 39.8µM
Cn1c(=O)c2c(-c3ccc(Br)cc3)n(Cc3ccc(F)cc3)cc2n(C)c1=O	FEN1 inhibitor inconclusive, POLK inh inconclusive, POLI inh 89.1µM (no result: WRN helicase inh)
CC(=O)c1ccc2c(c1)OCCOCCOCCO2	none
COc1ccc(N=C2NC(=O)/C(=C/c3ccc(O)c(OC)c3)S2)cc1	Pol eta inh inconclusive, WRN helicase inh inconclusive, FEN1 inhibitor inconclusive, POLB inh 39.8µM, POLI inh inconclusive
Cc1cc(C)c(S(=O)(=O)Nc2ccc3oc4c(c3c2)C(=O)CC(C)(C)C4)cc1C	POLI inh 79µM (no result: WRN helicase inh)
CCOc1ccc(Nc2nc(N)c(C(=O)c3ccccc3Cl)s2)cc1	none (no result: WRN helicase inh)
Cc1ccc2nc(SCC(=O)NCc3ccccc3Cl)nc(=O)n2c1	none (no result: POLB inh)
CCCCN(C)CCNC(=O)C1CCN(c2nc3ccc(CC)cc3s2)CC1	none (no result: Pol eta inh, WRN helicase inh)
Cc1cc(C(F)(F)F)n(-c2nc(C(=O)N/N=C/c3ccc(F)cc3)cs2)n1	POLI inh 89µM
Cc1ccccc1OCc1cc(=O)n2c(-c3ccccc3)csc2n1	none (no result: WRN helicase inh)
COc1cccc(NC(=O)NNC(=O)COc2ccc3ccccc3c2)c1	none
COc1ccc(/C(C)=N/Nc2cccc(C(=O)O)c2)cc1OC	Pol eta inh inconclusive
O=C(Nc1nc(-c2ccco2)c(-c2ccco2)s1)c1ccc(F)cc1F	Pol eta inh inconclusive, WRN helicase inh inconclusive, FEN1 inhibitor inconclusive, POLK inh 50.1µM, POLI inh inconclusive (no result: POLB inh)
COCCSc1ccccc1C(=O)Nc1ccc(Cl)cc1	POLI inh 10µM
CC1CC=CC2C1C(=O)N(Cc1ccccc1)C2c1ccc(/C=C/c2ccccc2)cc1F (stereo unspecified)	none (no result: Pol eta inh, WRN helicase inh, POLB inh)
Cc1ccc(-c2nnn3c2nc(NCc2ccc4c(c2)OCO4)c2ccccc23)cc1	none (no result: WRN helicase inh)
O=C1NC(=S)S/C1=C\c1coc2ccc(O)cc2c1=O	Pol eta inh 50µM, WRN helicase inh inconclusive, POLB inh inconclusive, POLI inh inconclusive
COc1ccc2nc(/C(C#N)=C\c3ccc(Oc4ccc([N+](=O)[O-])cn4)cc3)[nH]c2c1	Pol eta inh inconclusive
Cc1ccc(CCC(=O)Nc2ccc(S(N)(=O)=O)cc2)o1	Pol eta inh 14µM
O=S(=O)(Nc1ccccc1)c1ccc(-c2cnc(C3CC3)o2)cc1	POLI inh 79µM
CCN(c1ccccc1)S(=O)(=O)c1cc(C(=O)OC(C)C(=O)Nc2ccc3c(c2)OCCO3)ccc1C (stereo unspecified)	Pol eta inh inconclusive, POLB inh 10µM, POLK inh inconclusive, POLI inh inconclusive
Cc1cc(C)c(S(=O)(=O)/N=C2\C=CC(=O)C(Cl)=C2)c(C)c1	Pol eta inh inconclusive, POLB inh 35µM, POLK inh inconclusive, POLI inh inconclusive
CCN(CC)CCN(C(=O)c1ccco1)c1nc2cc(C)cc(C)c2s1	POLB inh 56µM (no result: WRN helicase inh)
O=C(COc1ccc2oc(-c3ccccc3)cc(=O)c2c1)NCc1ccco1	Pol eta inh inconclusive, WRN helicase inh inconclusive, POLB inh 22.4µM, POLI inh inconclusive
CC1(C)Cc2c(sc(NC(=O)COc3cccc4ccccc34)c2C#N)C(C)(C)N1	Pol eta inh inconclusive, POLB inh 22.4µM, POLI inh inconclusive
O=C(/C=C/c1ccoc1)c1ccccc1O	none
CCCS(=O)(=O)N1CCC(N2CCN(Cc3ccc(F)cc3)C(=O)C2=O)CC1	none (no result: WRN helicase inh)
O=C(/C=C/c1ccc(Br)cc1)c1ccc(NC(=O)c2ccco2)cc1	Pol eta inh inconclusive, POLB inh 7.1µM, POLK inh inconclusive, POLI inh inconclusive
O=C(O)CCC(=O)N1N=C(c2ccco2)CC1c1ccco1 (stereo unspecified)	Pol eta inh inconclusive, POLK inh inconclusive, POLI inh 50µM
CCOc1cc(/C=N/Nc2nnc(C)n2N)ccc1OC(C)=O	POLB inh inconclusive, POLI inh 2.8µM
COc1cc(NC(=O)CCn2cnc3ccccc3c2=O)cc(OC)c1	none (no result: WRN helicase inh)
Cc1noc(C)c1C(=O)OCC(=O)Nc1ncc(Cl)c(C)c1Cl	Pol eta inh 20µM, POLI inh inconclusive (no result: POLB inh)
c1ccc2c(N=NN3CCCCC3)ccnc2c1	none (no result: Pol eta inh, WRN helicase inh, POLB inh)
